According to PubChem BioAssay (EPA / NIEHS):
Records with an inconclusive call do not appear. Activity calls are given as the source filed them. How the source made its calls, unless noted: active means hit-call score of the fitted dose curve at least 0.9, where 1 is the maximum; inactive means score below 0.9.

What was measured:
[1] = test system: Brachyury (BRA) Protein Expression, Deisenroth Lab, TBXT (gene 6862); assay: CCTE_Deisenroth_DEVTOX-GLR_legacy_Bra: (Legacy) CCTE's DevTox GLR-Endo Assay Evaluation of Brachyury (BRA) Protein Expression, Deisenroth Lab (AID 2284329)
Method in brief: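 RUES2-GLR human pluripotent cells differentiated 48 h with two 24-h-interval chemical exposures (1 nM - 200 uM, 10 points); fixed, nuclear-stained, imaged. Bra+ cell percentage (intensity 5x BMAD above pluripotent control median) fitted relative to 0.2% DMSO.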

[2] = CCTE_Deisenroth_DEVTOX-GLR_legacy_CellCount: (Legacy) Viability Assessment in CCTE's DevTox GLR-Endo Assay, Deisenroth Lab (AID 2284331); details: actives raise or lower the signal
Method in brief: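 Human pluripotent RUES2-GLR cells differentiated 48 h with two 24-h-interval exposures, 10-point 1 nM–200 uM series, 0.2% DMSO. Fixed nuclei counted by high-content imaging (5 fields/well); bidirectional fit vs DMSO, n≥4.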

[3] = test system: SRY-box transcription factor 2 (SOX2) Protein Expression, Deisenroth Lab, SOX2 (gene 6657); assay: CCTE_Deisenroth_DEVTOX-GLR_legacy_Sox2: (Legacy) CCTE's DevTox GLR-Endo Assay Evaluation of SRY-box transcription factor 2 (SOX2) Protein Expression, Deisenroth Lab (AID 2284346)
Method in brief: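 RUES2-GLR human pluripotent cells seeded 24 h, then differentiated 48 h in defined media with two chemical doses 24 h apart (10-point, 1 nM–200 uM). Fixed, nuclear-stained, imaged; % Sox2+ cells (>5x BMAD over endoderm control median), DMSO-subtracted, fitted upward.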

[4] = test system: SRY-box transcription factor 2 (SOX2) Protein Expression, Deisenroth Lab, SOX2 (gene 6657); assay: CCTE_Deisenroth_DEVTOX-GLR_Endo_SOX2: CCTE's DevTox GLR-Endo Assay Evaluation of SRY-box transcription factor 2 (SOX2) Protein Expression, Deisenroth Lab (AID 2284412; active means hit-call score of the fitted dose curve at least 0.9, where 1 is the maximum)
Method in brief: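 RUES2-GLR human pluripotent cells were seeded 24 h, then differentiated 48 h with two chemical exposures 24 h apart. Cells were fixed, nuclei stained and imaged by high-content microscopy. Endpoint is %SOX2+ cells over cell count, minus 0.2% DMSO control; 10-point series 1 nM–200 uM.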

[5] = test system: SRY-box transcription factor 17 (SOX17) Protein Expression, Deisenroth Lab, SOX17 (gene 64321); assay: CCTE_Deisenroth_DEVTOX-GLR_Endo_SOX17: CCTE's DevTox GLR-Endo Assay Evaluation of SRY-box transcription factor 17 (SOX17) Protein Expression, Deisenroth Lab (AID 2284413)
Method in brief: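 Endpoint: % change in SOX17+ fraction (SOX17+ cells / cell count) vs 0.2% DMSO solvent control. RUES2-GLR reporter cells, 48 h endoderm differentiation, two doses at 24 h intervals, high-content fluorescence imaging, 5 fields/well.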

[6] = test system: Brachyury (BRA) Protein Expression, TBXT (gene 6862); assay: CCTE_Deisenroth_DEVTOX-GLR_Endo_BRA: CCTE's DevTox GLR-Endo Assay Evaluation of Brachyury (BRA) Protein Expression, Deisenroth Lab (AID 2284417)
Method in brief: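 RUES2-GLR pluripotent cells differentiated 48 h with two chemical exposures 24 h apart, 10-point range 1 nM - 200 uM. Percentage of BRA+ cells per total count by high-content imaging, minus 0.2% DMSO control.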

[7] = CCTE_Deisenroth_DEVTOX-GLR_Endo_CellCount: Viability Assessment in CCTE's DevTox GLR-Endo Assay, Deisenroth Lab (AID 2284420)
Method in brief: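 Nuclei counted by fluorescence microscopy as a surrogate for cell number, expressed as percent change relative to 0.2% DMSO control. Human RUES2-GLR cells, 48 h differentiation, dosed twice; 1 nM - 200 uM series.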

[8] = test system: SRY-box transcription factor 17 (SOX17) Protein Expression, Deisenroth Lab, SOX17 (gene 64321); assay: CCTE_Deisenroth_DEVTOX-GLR_Pluri_SOX17: CCTE's DevTox GLR-Pluri Assay Evaluation of SRY-box transcription factor 17 (SOX17) Protein Expression, Deisenroth Lab (AID 2284427; active means hit-call score of the fitted dose curve at least 0.9, where 1 is the maximum)
Method in brief: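 Readout: percent SOX17+ cells (SOX17+ count/cell count) by high-content imaging of an inducible fluorescent reporter, corrected for 0.2% DMSO solvent control. RUES2-GLR cells, 48 h differentiation, dosed twice at 24 h intervals, 1 nM - 200 uM.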

[9] = test system: SRY-box transcription factor 2 (SOX2) Protein Expression, Deisenroth Lab, SOX2 (gene 6657); assay: CCTE_Deisenroth_DEVTOX-GLR_Pluri_SOX2: CCTE's DevTox GLR-Pluri Assay Evaluation of SRY-box transcription factor 2 (SOX2) Protein Expression, Deisenroth Lab (AID 2284428)
Method in brief: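 RUES2-GLR (human pluripotent), 48 h post-dosing, 2 exposures q24h, 1 nM–200 uM 10-pt. Fixed, nuclear dye, high-content imaging 5 fields/well. Endpoint: % SOX2+ cells (SOX2+/total count) vs 0.2% DMSO; n≥4.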

[10] = test system: Brachyury (BRA) Protein Expression, Deisenroth Lab, TBXT (gene 6862); assay: CCTE_Deisenroth_DEVTOX-GLR_Pluri_BRA: CCTE's DevTox GLR-Pluri Assay Evaluation of Brachyury (BRA) Protein Expression, Deisenroth Lab (AID 2284429; active means hit-call score of the fitted dose curve at least 0.9, where 1 is the maximum)
Method in brief: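 Human pluripotent RUES2-GLR cells, seeded 24 h, were differentiated 48 h in defined media with two chemical doses at 24-h intervals (10-point, 1 nM - 200 uM). Readout: percent BRA+ cells by fluorescent reporter imaging, minus 0.2% DMSO control.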

[11] = CCTE_Deisenroth_DEVTOX-GLR_Pluri_CellCount: Viability Assessment in CCTE's DevTox GLR-Pluri Assay Evaluation of Total Cell Counts, Deisenroth Lab (AID 2284430)
Method in brief: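 RUES2-GLR human pluripotent cells, seeded 24 h, then differentiated 48 h with two chemical exposures 24 h apart; 10-point series 1 nM - 200 uM. Fixed, nuclear-stained, imaged (5 fields/well); nuclei count as % change vs 0.2% DMSO.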

[12] = target: Estrogen receptor (Homo sapiens) (UniProt P03372); assay: CCTE_Deisenroth_AIME_96WELL_LUC_Active: CCTE's 96-well Estrogen Receptor Transactivation Assay with AIME metabolic competence (ERTA luciferase; metabolism positive), Deisenroth Lab (AID 2284023; active means hit-call score of the fitted dose curve at least 0.9, where 1 is the maximum)
Chain of Estrogen receptor (Homo sapiens) (P03372 whole entry, looked up): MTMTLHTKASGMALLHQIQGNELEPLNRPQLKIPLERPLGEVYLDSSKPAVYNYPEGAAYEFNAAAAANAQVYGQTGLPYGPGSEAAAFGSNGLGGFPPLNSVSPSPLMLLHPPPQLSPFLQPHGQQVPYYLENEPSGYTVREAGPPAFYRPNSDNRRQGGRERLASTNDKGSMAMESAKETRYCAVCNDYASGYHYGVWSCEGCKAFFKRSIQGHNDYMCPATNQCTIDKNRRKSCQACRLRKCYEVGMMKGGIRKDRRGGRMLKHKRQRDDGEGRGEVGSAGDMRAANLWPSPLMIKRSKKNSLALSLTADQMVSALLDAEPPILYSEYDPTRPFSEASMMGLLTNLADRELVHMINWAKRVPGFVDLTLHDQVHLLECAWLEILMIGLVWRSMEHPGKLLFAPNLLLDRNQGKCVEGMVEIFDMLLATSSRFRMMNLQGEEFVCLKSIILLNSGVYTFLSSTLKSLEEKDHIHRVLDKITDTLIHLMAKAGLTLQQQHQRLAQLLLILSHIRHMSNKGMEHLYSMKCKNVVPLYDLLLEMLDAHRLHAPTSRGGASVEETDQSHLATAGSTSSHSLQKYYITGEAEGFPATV
Method in brief: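 Chemicals pre-incubated 2 h with alginate-immobilized phenobarbital/beta-naphthoflavone-induced male Sprague Dawley rat liver S9, then medium transferred to VM7Luc4E2 cells for 24 h luciferase read-out. 10-point series 0.002 - 200 uM; fitted relative to 17beta-estradiol.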

[13] = target: Estrogen receptor (Homo sapiens) (UniProt P03372); assay: CCTE_Deisenroth_AIME_96WELL_LUC_Inactive: CCTE's 96-well Estrogen Receptor Transactivation Assay without AIME metabolic competence (ERTA luciferase; metabolism negative), Deisenroth Lab (AID 2284025; active means hit-call score of the fitted dose curve at least 0.9, where 1 is the maximum)
Method in brief: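 VM7Luc4E2 breast cells, luciferase read 24 h after dosing with medium pre-incubated 2 h on alginate-water lids (metabolism negative). 10-point series 0.002–200 uM, single technical replicate, n≥4; fit relative to 17beta-estradiol.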

[14] = CCTE_Deisenroth_AIME_96WELL_CTox_Active: Cytotoxicity Assessment (CTOX) in CCTE's 96-well Estrogen Receptor Transactivation Assay with AIME metabolic competence (metabolism positive), Deisenroth Lab (AID 2284028; active means hit-call score of the fitted dose curve at least 0.9, where 1 is the maximum)
Method in brief: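 Chemicals (0.002–200 uM) were first incubated 2 h with alginate-immobilized phenobarbital/beta-naphthoflavone-induced male rat liver S9; conditioned medium then went onto VM7Luc4E2 cells for 24 h, with viability read by protease-substrate fluorescence, fitted bidirectionally.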

[15] = CCTE_Deisenroth_AIME_96WELL_CTox_Inactive: Cytotoxicity Assessment (CTOX) in CCTE's 96-well Estrogen Receptor Transactivation Assay without AIME metabolic competence (metabolism negative), Deisenroth Lab (AID 2284029; active means hit-call score of the fitted dose curve at least 0.9, where 1 is the maximum)
Method in brief: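 Chemicals (0.002 - 200 uM, 10 points) incubated 2 h with alginate-water microspheres (no S9), then medium moved onto VM7Luc4E2 cells for 24 h. Viability by protease-substrate cleavage to fluorescent probe; bidirectional fitting.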

Measured: AC50

COc1ccc2[nH]c([S@@](=O)Cc3ncc(C)c(OC)c3C)nc2c1
active: [1] 67.9 µM | [2] 48.1 µM | [3] 56.1 µM | [4] 83.8 µM | [5] 33.8 µM | [6] 70.6 µM | [7] 47.9 µM | [8] 54 µM | [9] 66.6 µM | [10] 46.4 µM | [11] 31.3 µM

c1ccc([C@H]2O[C@H]2c2ccccc2)cc1
inactive: [14] | [15]
active: [12] 66.7 µM | [13] 72.1 µM
